The full list was thinned out, with hits kept by preference.
Methyltransferases – Primary Screen for Target Class Profiling of Small Molecule Inhibitors of Methyltransferases; purified enzyme, MTase-Glo SAH luminescence; active compounds read low; calls only at 40 µM; 25,000 compounds, 3.9% hits; call rule not given here
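Each enzyme was assayed with SAM and its substrate. SAH formation detected by MTase-Glo luminescence; single-point 40 uM screen[…].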
Active calls of the source: *. % is set by controls: 0 for no effect and ±100 for the full control effect.

Screening COc1ccccc1CNC(=O)C1c2c(n(C)c3ccccc23)SCC(=O)N1c1ccccc1OC (centres undefined) returned Methyltransferases inactive.
COc1cc2ncnc(Nc3cccc(I)c3)c2cc1OC was read as Methyltransferases active.
`COc1ccc(OC)c2c1cc1n2CC(C)(C(=O)NC2CCCCC2C)N(Cc2ccccn2)C1=O` (centres undefined) gave Methyltransferases inactive.
Screening O=C(NCc1ccc(F)cc1)c1ccc2c(=O)nc3c(-c4ccc(F)cc4)n[nH]n3c2c1 returned Methyltransferases inactive.
For CC1(C(=O)NCc2ccc(F)cc2)Cn2cnc(C(=O)NCc3ccc(F)cc3)c2C(=O)N1C1CC1 (centres undefined) the results were Methyltransferases inactive.
For CC(=O)OC(C)C(C)(O)C(=O)O[C@@H]1CC[C@]2(C)CC(=O)C(=C(C)C)C[C@H]2[C@]1(C)OC(C)=O (some centres undefined) the results were Methyltransferases inactive.
For COc1ccccc1CNC(=O)c1ncn2c1C(=O)N(C1CC1)C(C)(C(=O)NCc1ccc(C)cc1)C2 (centres undefined) the results were Methyltransferases inactive.
For CN1C(=O)c2cc(C(=O)NCCc3ccccc3)nn2CC1(C)C(=O)NCc1ccc(F)cc1 (centres undefined) the results were Methyltransferases inactive.
For CC1(C(=O)NC2CCCCC2)Cn2c(cc3sccc32)C(=O)N1Cc1cccnc1 (centres undefined) the results were Methyltransferases inactive.
`CCCN1C(=O)c2cc(C(=O)NCCc3ccc(SC)cc3)nn2CC1(C)C(=O)NC1CCCC1` (centres undefined) gave Methyltransferases inactive.
Screening COc1ccc(CNC(=O)Cn2nc3n(Cc4ccccc4)c(=O)c4ccccc4n3c2=O)cc1 returned Methyltransferases inactive.
CC(=O)Nc1cccc(-c2n[nH]c3c2CC(=O)N(CCOc2ccccc2)C3)c1 was read as Methyltransferases inactive.
For COc1ccc(OC)c(CNS(=O)(=O)c2ccc3c(c2)n(C)c(=O)n3C)c1 the results were Methyltransferases inactive.
For O=C(c1ccc(Nc2nn3c(=O)c4ccccc4nc3s2)cc1)N1CCN(c2ccccn2)CC1 the results were Methyltransferases inactive.
CCCN1CCN(CCCN2C(=O)c3cc4occc4n3CC2(C)C(=O)NC2CCCCC2)CC1 (centres undefined) was read as Methyltransferases inactive.
Screening CC(C)c1cccc2c(-c3ccccc3)cc(-c3ccc(-c4ccc(C(=O)O)cc4)[nH]3)nc12 returned Methyltransferases active.
Screening O=[N+]([O-])c1ccc(-[n+]2nc(-c3ccccc3)nn2-c2ccc(I)cc2)cc1 returned Methyltransferases active.
`CC(C)Cn1c(=O)c2ccc(C(=O)NC(C)C)cc2n2c(=O)n(CC(=O)NC3CCCCC3)nc12` gave Methyltransferases inactive.
For Cn1c(=O)c2ccc(C(=O)NC3CCCCC3)cc2n2c(=O)n(Cc3ccc(Cl)cc3)nc12 the results were Methyltransferases inactive.
Cc1ccc(C(=O)CSc2nnc3n(C)c(=O)c4ccc(C(=O)NC5CCCCC5)cc4n23)cc1 was read as Methyltransferases inactive.
`CCCN1C(=O)c2cc(C(=O)NCCc3ccc(Cl)cc3)nn2CC1(C)C(=O)NC1CCCC1` (centres undefined) gave Methyltransferases inactive.
`Cc1ccc(Cn2c(=O)c3ccccc3n3c(=O)n(CC(=O)NCc4ccccc4Cl)nc23)cc1` gave Methyltransferases inactive.
For COCC(=O)Nc1ccc(-c2noc([C@@H]3CCCN3Cc3ncc[nH]3)n2)cn1 the results were Methyltransferases inactive.
`Cc1cccc(CCNC(=O)CCc2nnc3n(CCc4ccccc4)c(=O)c4ccccc4n23)c1` gave Methyltransferases inactive.
For CC1(C(=O)NC2CCCC2)Cn2c(cc3ccccc32)C(=O)N1Cc1ccco1 (centres undefined) the results were Methyltransferases inactive.
For O=C(Nc1ccc(S(=O)(=O)C(F)(F)F)cc1)C1=CCN(c2ncccc2C(F)(F)F)CC1 the results were Methyltransferases inactive.
For CCC(C)NC(=O)c1ccc2c(=O)n(CCC(C)C)c3nn(CC(=O)Nc4ccccc4C)c(=O)n3c2c1 (centres undefined) the results were Methyltransferases inactive.
CCCCCOc1ccc2c(-c3ccccc3)cc(=O)oc2c1 was read as Methyltransferases inactive.
`Cc1sc2c(c1C)C(c1ccc(Cl)cc1)=N[C@H](CC(=O)NCCCCNC(=O)COc1cccc3c1C(=O)N([C@H]1CCC(=O)NC1=O)C3=O)c1nnc(C)n1-2` gave Methyltransferases active.
CCOc1ccc(CCN2C(=O)c3cc4ccccc4n3CC2(C)C(=O)NCCC(C)C)cc1OCC (centres undefined) was read as Methyltransferases inactive.
O=c1cc(O)cc(/C=C/c2ccc(O)c(O)c2)o1 was read as Methyltransferases active.
`CC(C)OCCCn1c(=O)c2ccccc2n2c(SCC(=O)Nc3ccc(F)cc3)nnc12` gave Methyltransferases inactive.
CC(=O)N1CCC(C(=O)N2CCCC(c3nc4ncccc4[nH]3)C2)CC1 (centres undefined) was read as Methyltransferases inactive.
`COc1ccc(OC)c(S(=O)(=O)N2CCCC(Cc3ncc(C)n3CC3CC3)C2)c1` (centres undefined) gave Methyltransferases inactive.
For CC1(C(=O)NC2CCCCC2)Cn2c(c(-n3cccc3)c3ccccc32)C(=O)N1Cc1ccco1 (centres undefined) the results were Methyltransferases inactive.
Screening Oc1cccc(Nc2ccnc3[nH]c4ccccc4c23)c1 returned Methyltransferases active.
`Cc1ccc(Cn2c(=O)c3ccccc3n3c(CCC(=O)NCCc4c[nH]c5ccccc45)nnc23)cc1` gave Methyltransferases inactive.
Screening CCc1ccc(CN2C(=O)c3cc4ccccc4n3CC2(C)C(=O)NCCCOC(C)C)cc1 (centres undefined) returned Methyltransferases inactive.
Screening Cc1ccc(Cc2nc(CCNS(=O)(=O)c3cc(C)c(C)cc3C)n[nH]2)cc1 returned Methyltransferases inactive.
`CC1(C(=O)NC2CCCC2)Cn2c(cc3sccc32)C(=O)N1Cc1ccccc1Cl` (centres undefined) gave Methyltransferases inactive.
For CCOC(=O)c1cc2n(n1)CC(C)(C(=O)NCc1ccc(C)cc1)N(Cc1ccccc1Cl)C2=O (centres undefined) the results were Methyltransferases inactive.
CC(C)CNC(=O)c1ccc2c(=O)n(C(C)C)c3nn(CC(=O)c4cccc(Cl)c4)c(=O)n3c2c1 was read as Methyltransferases inactive.
For Cc1ccc(NC(=O)N2Cc3c(sc4c3CCCC4)-n3cccc3C2c2cc(F)cc(F)c2)cc1F (centres undefined) the results were Methyltransferases inactive.
Screening C=Cc1ccc(Cn2nc3n(CCC)c(=O)c4ccc(C(=O)NCC(C)C)cc4n3c2=O)cc1 returned Methyltransferases inactive.
CCCC1c2ccc(C)n2CCN1C(=O)Nc1ccc(CC(=O)OCC)cc1 (centres undefined) was read as Methyltransferases inactive.
Cn1cncc1C(N)(c1ccc(Cl)cc1)c1ccc2c(c1)c(-c1cccc(Cl)c1)cc(=O)n2C (centres undefined) was read as Methyltransferases active.
CCOc1ccc(Nc2nc3c(S(=O)(=O)c4ccccc4)nnn3c3ccccc23)cc1 was read as Methyltransferases inactive.
